Results filed as inconclusive are left out. Where a call stands in place of a potency, no number is given. Activity calls are given as the source filed them. Calls come from the whole dose curve; as a rule, active = well fitted cell-killing curve with a large enough effect; inconclusive = small, poorly fitted or top-dose-only effect, or effect the other way; inactive = flat fitted curve, though single readings scatter.

For one assay, the system named is SKOV3. Nature of the assay: Primary qHTS to identify gynecologic anti-cancer compounds using libraries of approved drugs and bioactive compounds (AID 1345084). Note: nearly all actives have a fitted effect of over 55% in size. The following applies: Gynecologic cancer cell panel viability, ATPlite luminescence, 48 h; series mostly up to 57.5 µM. An outline of the steps:
(§1)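 ATP-based viability (ATPlite), 1,000 cells/well, 16 h pre-incubation, 48 h compound at 37 C, 5% CO2, 15 min RT before read.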
Background: qHTS replaces the single test concentration by a dilution series.
Consider `CCC(C)C(C)(COC(N)=O)COC(N)=O` (stereo not drawn), for which the result was inactive.
Regarding `CN1CCC(O)(c2ccc(F)cc2)C(C(=O)c2ccc(F)cc2)C1` (stereo not drawn), the molecule was called inactive.
`CCC1(c2ccc(N)cc2)CCC(=O)NC1=O` (stereo not drawn): the call was inactive.
Same read-out and setting: under `C[C@]12Cc3cn[nH]c3C[C@@H]1CC[C@@H]1[C@@H]2CC[C@@]2(C)[C@H]1CC[C@]2(C)O` stands “inactive”; under `[N-]=[N+]=CC(=O)OC[C@H](N)C(=O)O`, “inactive”.
The same measure, in the same setting: the result for `COc1cc(CCN)cc(OC)c1OC` reads “inactive”.
Turning to `CCC(CC)(CNC(=O)CCCO)c1cccc(OC)c1`, the molecule was classed as inactive.
The same measure, in the same setting: under `C=C(C)[C@H]1CN[C@H](C(=O)O)[C@H]1CC(=O)O` stands “inactive”; under `C[C@]12CC[C@H]3[C@@H](CCC4=CC(=O)CC[C@@H]43)[C@@H]1CC[C@@H]2OC(=O)CCC1CCCCC1`, “inactive”.
Take `Nc1nc(N)nc(NC2CC2)n1`: the molecule was called inactive.
Regarding `O=C1OC(CCN2CCCCC2)OC1(c1ccccc1)c1ccccc1` (stereo not drawn), the molecule was called inactive.
On to `O=C1CN=C(c2ccccc2)c2cc([N+](=O)[O-])ccc2N1`, for which the result was inactive.
For the molecule `CN1CC[C@]23c4c5ccc(O)c4O[C@H]2[C@@H](O)C=C[C@H]3[C@H]1C5`, the result was inactive.
Take `CN1C(=O)COc2c(C(=O)NC3CN4CCC3CC4)cc(Cl)cc21` (stereo not drawn): the outcome was inactive.
On the same count and under the same terms, the result for `CC(C)(N)Cc1ccccc1Cl` reads “inactive”; that for `CC(Cc1ccccc1)N(C)Cc1ccco1` (stereo not drawn), “inactive”; that for `Clc1cccc(SC2CCNCC2)n1`, “inactive”.
Still for that read-out and setting: under `C=CCC1(C(C)CC)C(=O)NC(=O)NC1=O` (stereo not drawn) stands “inactive”; under `CCN[C@@H](C)Cc1ccccc1`, “inactive”.
Take `Clc1ccccc1N1CCNCC1`: the outcome was inactive.
The same measure, in the same setting: the result for `O=C(O)CCCc1ccc(N(CCCl)CCCl)cc1` reads “inactive”; that for `C[C@]12CC[C@H]3[C@@H](CC[C@@]45O[C@H]4C(O)=C(C#N)C[C@]35C)[C@H]1CC[C@H]2O`, “inactive”; that for `O=c1[nH]c2ccccc2n1C1CCNCC1`, “inactive”.
On the same count and under the same terms, under `C=CCN1C[C@H](C)N([C@H](c2ccc(C(=O)N(CC)CC)cc2)c2cccc(OC)c2)C[C@H]1C` stands “inactive”; under `c1ccc(N2CCNCC2)cc1`, “inactive”.
For `CCCOC(=O)c1cncn1C(C)c1ccccc1` (stereo not drawn), the call was inactive.
In the case of `C[C@]12CC[C@H]3[C@@H](CCC4=CC(=O)CC[C@@H]43)[C@@H]1CC[C@@H]2OC(=O)CCc1ccco1`, the molecule was classed as inactive.
For the molecule `CC(Cc1ccccc1)NCCn1cnc2c1c(=O)n(C)c(=O)n2C` (stereo not drawn), the call was inactive.
Still for that read-out and setting: under `C#CC(O)(C=CCl)CC` (stereo not drawn) stands “inactive”; under `CCc1cc2c(s1)-n1c(C)nnc1CN=C2c1ccccc1Cl`, “inactive”; under `CC[N+]1(CC)CCC(OC(=O)C(O)(c2ccccc2)c2ccccc2)C1` (stereo not drawn), “inactive”.
The same measure, in the same setting: under `CC(=O)C1CCOC1=O` (stereo not drawn) stands “inactive”; under `ClCCN1CCCC1`, “inactive”.
Still for that read-out and setting: the result for `COc1c2c(cc3c1OCO3)CCN(C)C2` reads “inactive”.

The subject of the next assay is Tov-21-G. Described as above. The following applies: Gynecologic cancer cell panel viability, ATPlite luminescence, 48 h; series mostly up to 57.5 µM. The gist of the method:
as §1
Background: ATP-based viability assays read luminescence as a measure of living cells.
On to `CCC(C)C(C)(COC(N)=O)COC(N)=O` (stereo not drawn), for which the Potency entry was “inactive”.
On the same count and under the same terms, under `CN1CCC(O)(c2ccc(F)cc2)C(C(=O)c2ccc(F)cc2)C1` (stereo not drawn) stands “inactive”.
For the molecule `CCC1(c2ccc(N)cc2)CCC(=O)NC1=O` (stereo not drawn), the Potency entry is “inactive”.
Same read-out and setting: the result for `C[C@]12Cc3cn[nH]c3C[C@@H]1CC[C@@H]1[C@@H]2CC[C@@]2(C)[C@H]1CC[C@]2(C)O` reads “inactive”.
Turning to `[N-]=[N+]=CC(=O)OC[C@H](N)C(=O)O`, the Potency entry was “inactive”.
The same measure, in the same setting: the result for `COc1cc(CCN)cc(OC)c1OC` reads “inactive”; that for `CCC(CC)(CNC(=O)CCCO)c1cccc(OC)c1`, “inactive”; that for `C=C(C)[C@H]1CN[C@H](C(=O)O)[C@H]1CC(=O)O`, “inactive”.
On to `C[C@]12CC[C@H]3[C@@H](CCC4=CC(=O)CC[C@@H]43)[C@@H]1CC[C@@H]2OC(=O)CCC1CCCCC1`, for which the Potency entry is “inactive”.
Take `Nc1nc(N)nc(NC2CC2)n1`: the Potency result is “inactive”.
Turning to `O=C1OC(CCN2CCCCC2)OC1(c1ccccc1)c1ccccc1` (stereo not drawn), the Potency result is “inactive”.
In the case of `O=C1CN=C(c2ccccc2)c2cc([N+](=O)[O-])ccc2N1`, the Potency entry is “inactive”.
Still for that read-out and setting: under `CN1CC[C@]23c4c5ccc(O)c4O[C@H]2[C@@H](O)C=C[C@H]3[C@H]1C5` stands “inactive”.
On the same count and under the same terms, the result for `CN1C(=O)COc2c(C(=O)NC3CN4CCC3CC4)cc(Cl)cc21` (stereo not drawn) reads “inactive”.
For `CC(C)(N)Cc1ccccc1Cl`, the Potency entry was “inactive”.
For `CC(Cc1ccccc1)N(C)Cc1ccco1` (stereo not drawn), the Potency entry is “inactive”.
On the same count and under the same terms, under `Clc1cccc(SC2CCNCC2)n1` stands “inactive”; under `C=CCC1(C(C)CC)C(=O)NC(=O)NC1=O` (stereo not drawn), “inactive”.
For the molecule `CCN[C@@H](C)Cc1ccccc1`, the Potency entry is “inactive”.
The same measure, in the same setting: the result for `Clc1ccccc1N1CCNCC1` reads “inactive”; that for `O=C(O)CCCc1ccc(N(CCCl)CCCl)cc1`, “inactive”.
As to `C[C@]12CC[C@H]3[C@@H](CC[C@@]45O[C@H]4C(O)=C(C#N)C[C@]35C)[C@H]1CC[C@H]2O`, the Potency entry was “inactive”.
Still for that read-out and setting: the result for `O=c1[nH]c2ccccc2n1C1CCNCC1` reads “inactive”; that for `C=CCN1C[C@H](C)N([C@H](c2ccc(C(=O)N(CC)CC)cc2)c2cccc(OC)c2)C[C@H]1C`, “inactive”.
On to `c1ccc(N2CCNCC2)cc1`, for which the Potency result is “inactive”.
Still for that read-out and setting: the result for `CCCOC(=O)c1cncn1C(C)c1ccccc1` (stereo not drawn) reads “inactive”; that for `C[C@]12CC[C@H]3[C@@H](CCC4=CC(=O)CC[C@@H]43)[C@@H]1CC[C@@H]2OC(=O)CCc1ccco1`, “inactive”.
Still for that read-out and setting: under `CC(Cc1ccccc1)NCCn1cnc2c1c(=O)n(C)c(=O)n2C` (stereo not drawn) stands “inactive”; under `C#CC(O)(C=CCl)CC` (stereo not drawn), “inactive”; under `CCc1cc2c(s1)-n1c(C)nnc1CN=C2c1ccccc1Cl`, “inactive”.
Still for that read-out and setting: the result for `CC[N+]1(CC)CCC(OC(=O)C(O)(c2ccccc2)c2ccccc2)C1` (stereo not drawn) reads “inactive”.
Regarding `CC(=O)C1CCOC1=O` (stereo not drawn), the Potency entry was “inactive”.
The same measure, in the same setting: the result for `ClCCN1CCCC1` reads “inactive”.
Turning to `COc1c2c(cc3c1OCO3)CCN(C)C2`, the Potency entry was “inactive”.

Source of the values: PubChem BioAssay (NCATS).
